{"source": "PubChem BioAssay (NCATS)", "note": "Results filed as inconclusive are left out. A number with no mark means an inactive call. Active and inactive are the calls of the source. The call rests on the fitted dose curve; in most records, active means well fitted cell-killing curve with a large enough effect; inconclusive means small, poorly fitted or top-dose-only effect; inactive means flat fitted curve, though single readings scatter. Potency means the concentration at half of the fitted maximal effect."}
{"assay": "Cell Viability - LYMP2-022 (AID 987); further: nearly all actives have a fitted effect of over 55% in size;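 on viability change, negative = cytotoxic: 0% = DMSO alone and full effect = tetraoctylammonium bromide at 92 µM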", "details": "LYMP2-022 lymphoblastoid cell viability; series mostly up to 92.2 µM; viability change, negative = cytotoxic: at the top concentration", "excerpt": "NIH Chemical Genomics Center [NCGC]\nNIH Molecular Libraries Screening Centers Network [MLSCN]\nNational Institutes of Environmental Health Sciences [NIEHS]\nNational Toxicology Program [NTP]\nWe have developed a 1536-well cell-based assay for quantitative high throughput screening (qHTS) against a number of cell lines to determine in vitro cytotoxicity of small molecules. This particular assay uses a human lymphoblastoid cell line (LYMP2-022) purchased from Coriell Institute for Medical Research.\nNCGC Assay Protocol Summary:\nThe CellTiter-Glo luminescent cell viability assay (Promega) is a homogeneous method to measure the number of viable cells in culture. The end point readout of this assay is based on quantitation of intracellular ATP, an indicator of metabolic activity, using the luciferase reaction. Luciferase catalyzes the oxidation of beetle Luciferin to oxyluciferin and light in the presence of ATP. The luminescent signal is proportional to amount of ATP present.\nUsing the CellTiter-Glo luminescent cell viability assay, the amount of cellular ATP was measured in the lymphoblastoid cell line with complete culture medium following compound treatment for 24 hours. The assay was performed in opaque white Kalypsys 1536-well plates. In the screen, tetraoctylammonium bromide was used as positive control. Library compounds were measured for their ability to cause acute toxicity in the cell line, as reflected by a decrease in intracellular ATP levels, in a concentration-dependent manner. […] AC50 values were determined from concentration-response data modeled with the standard Hill equation.\nqHTS protocol for CellTiter Glo lymphoblastoid cellular assay\n[Step] [Parameter] [Value] [Description]\n1. Reagent; 5 uL; 2500 lymphoblastoid cells/well\n2. Time; 5 hr; 37 C incubation\n4. Controls; 23 nL; Tetraoctylammonium bromide 6.4pM to 92 uM\n5. Time; 24 hr; 37 C incubation\n6. Reagent; 5 uL; CellTiter Glo reagent\n7. Time; 30 min; Room Temperature\n8. Detection; Luminescence; Viewlux plate reader\nKeywords: cell viability, cytotoxicity, lymphoblastoid cell line, luminescence, NTPHTS, NTPHTS_NCGC, NIEHS, DSSTox, MLSMR, MLSCN, NIH Roadmap, qHTS, NCGC", "units": {"viability change, negative = cytotoxic": "%"}}
{"smiles": "Cc1nnc(NS(=O)(=O)c2ccc(N)cc2)s1", "viability change, negative = cytotoxic": -2.36}
{"smiles": "O=C(O)c1cc(=O)[nH]c(=O)[nH]1", "viability change, negative = cytotoxic": -10.3}
{"smiles": "Cc1ccnc2c1NC(=O)c1cccnc1N2C1CC1", "viability change, negative = cytotoxic": -16}
{"smiles": "CC1=NN(c2ccccc2)C(=O)C1", "viability change, negative = cytotoxic": -20.9}
{"smiles": "O=C(N[C@H](CO)[C@H](O)c1ccc([N+](=O)[O-])cc1)C(Cl)Cl", "viability change, negative = cytotoxic": 2.63}
{"smiles": "CCc1cc(C(N)=S)ccn1", "viability change, negative = cytotoxic": -1.01}
{"smiles": "CN(C)c1ccc(C(=C2C=CC(=[N+](C)C)C=C2)c2ccc(N(C)C)cc2)cc1", "Potency": "0.794 µM (active)"}
{"smiles": "CC[C@H](C)C(=O)O[C@H]1C[C@@H](C)C=C2C=C[C@H](C)[C@H](CC[C@@H]3C[C@@H](O)CC(=O)O3)[C@H]21", "viability change, negative = cytotoxic": -28.2}
{"smiles": "Cc1ncc([N+](=O)[O-])n1CCO", "viability change, negative = cytotoxic": -2.28}
{"smiles": "NC(N)=NC(N)=NCCc1ccccc1", "viability change, negative = cytotoxic": -24}
{"smiles": "N=C(N)c1ccc(OCCCCCOc2ccc(C(=N)N)cc2)cc1", "Potency": "39.8 µM (active)"}
{"smiles": "C[C@]12C=CC(=O)C=C1CC[C@@H]1[C@@H]2C(=O)C[C@@]2(C)[C@H]1CC[C@]2(O)C(=O)CO", "viability change, negative = cytotoxic": -14.7}
{"smiles": "NNC(=O)c1ccncc1", "viability change, negative = cytotoxic": -15.1}
{"smiles": "Cc1noc(NS(=O)(=O)c2ccc(N)cc2)c1C", "viability change, negative = cytotoxic": -6.61}
{"smiles": "COc1ccc2cc3[n+](cc2c1OC)CCc1cc2c(cc1-3)OCO2", "Potency": "31.6 µM (active)"}
{"smiles": "Cc1cc(NS(=O)(=O)c2ccc(N)cc2)no1", "viability change, negative = cytotoxic": -5.7}
